Experimental findings from PubChem BioAssay (NCI) are described below.

This is part of a sample that, as a whole, favours compounds with a hit. Of some 79,000 tested, about 15% had one in any assay. Values without a mark were called inactive. The source made the active and inactive calls. Rule as the data show it: active = growth inhibition above about 70%; inactive = the rest.

The nature of this experiment: NCI Yeast Anticancer Drug Screen. Data for the mec2-1 strain (AID 157). To be noted: S. cerevisiae mec2-1 strain, at 50.0 µM (retest, dose inferred, filed as 5.0), stronger effect = higher value. The procedure, abridged: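 Each compound was tested on mec2-1 yeast, a strain altered in DNA damage repair or cell cycle control. Growth inhibition is reported relative to vehicle.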
Turning to `CNS(=O)(=O)c1ccccc1C=C(c1ccccc1)c1ccccc1`, the growth inhibition is 93% (active). The figure for `CC(C)c1cc(C(C)C)c(Cl)c(Cl)c1O` (tested in a mixture with another compound) is 100% (active); for `Nc1cccc2cccnc12` it is 14%; for `C[n+]1c(/C=C/c2ccc(N3CCCC3)cc2)sc2ccccc21` it is 99% (active). In the case of `Nc1cn(C2OC(CC(c3ccccc3)(c3ccccc3)c3ccccc3)C(O)C2O)c(=O)[nH]c1=O` (configuration not stated) it was 97% (active). Take `c1ccc(Cn2nnc(-c3ccccc3)c2-c2ccccc2)cc1`: the growth inhibition is 97% (active). In the case of `CCCCCC(CCCCC)OC(=O)CCN(CCCCC)CCCCC`, the growth inhibition is 86% (active). Consider `C=CCC1(OC(C)=O)CC2C(=O)C(=O)C(C1)N2OC(=O)c1ccccc1` (configuration not stated), for which the growth inhibition is 96% (active). Take `C=CS(=O)(=O)c1ccc([N+](=O)[O-])cc1`: the growth inhibition is 99% (active). The figure for `Cc1ccc(S(=O)(=O)Oc2ccc(C(C)(C)C)cc2Cl)cc1` is -25%; for `O=C(CCl)N1CCN(C(c2ccccc2)c2ccccc2)CC1` it is 95% (active); for `Oc1ccc2ccccc2c1.[Cu+2]` it is 12%.

With `NS(=O)(=O)c1ccc(NC(=O)Cc2nc3ccccc3s2)cc1`, the growth inhibition is 99% (active). For the compound `O=C(COc1ccc(Cl)cc1)OCCO`, the growth inhibition is 0%. As for `NC(=Nc1ccccc1)SCc1ccc([N+](=O)[O-])cc1`, the growth inhibition was 78% (active). Consider `N[C@@H]1CCCC[C@@H]1N.O=C([O-])CN(CP(=O)([O-])[O-])CP(=O)([O-])[O-].[Pt+2]`, for which the growth inhibition was 75% (active). On to `C/C=C(\C)CC/C=C/CO[Si](C)(C)C(C)(C)C`, for which the growth inhibition was -19%.
